PostGolgi ctrl – inhibits growth of the yeast control strain. efflux-deficient yeast background strain, growth absorbance A615, 16 h. inhibition, % at 10 µM. 98,000 tested, 5% active
TNAP act mid DEA – activators of human TNAP at intermediate phosphate acceptor | P05186 | purified TNAP, CDP-star luminescence, 100 mM DEA, 30 min; active compounds read high; scale: 0 levamisole-inhibited, 1 vehicle-only enzyme | activation factor at 20 µM | 64,000 tested, under 10 active | AID 813;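 active = activation factor of at least 2 at 20 µM, relative to controls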
Cav32 inh – human Cav3.2 channel inhibition, primary screen. B-score at 10 µM. AID 449739. O95180. Cav3.2-expressing cells, Fluo-4 calcium fluorescence FDSS; active compounds read low. 100,000 tested, 4% active;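 active = single-dose well whose peak fluorescence ratio is a statistical outlier from its plate by either plate-standardised score or position-corrected B-score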
PostGolgi yeast – growth inhibition of a yeast mutant, post-Golgi transport screen; post-Golgi transport phenotypic cell assay; AID 739; inhibition, % at 10 µM; 98,000 tested, 0.9% active;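 also: yeast cells grown in 1536-well plates; yeast grown about 18 h at 30C before absorbance read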
hDAT+cocaine – modulates human dopamine transporter uptake under cocaine. LLC-PK1 hDAT cells, [14C]-dopamine uptake with cocaine IC80; actives deviate in either direction. Q01959. 110,000 tested, 1.3% active. AID 449768. B-score at 10 µM;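 active = Z score or B-score, a plate-position-corrected score, falls beyond the plate's 99.7% confidence bounds, in either direction; inactive = both scores lie inside the 99.7% bounds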
Smad3 inh – inhibitors of human Smad3 transcription factor binding; P84022; TR-FRET Smad3/Dy647-FoxH1 peptide binding, europium anti-His; inhibition, % at 25 µM; 88,000 tested, 0.29% active;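 active = compounds that reduce the energy-transfer binding signal between the protein and its labelled peptide by more than half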
Large screens that a line does not name were inactive. This is a sample that favours compounds with a hit; in the whole collection about 8.7% have one here. Rule as the data show it, unless noted: active = inhibition above about 30%; inactive = the rest.

O=C(CCSc1ccccc1)NC1CCCC1	none (no result: hDAT+cocaine)
Cc1ccc(C(=O)NCCn2cc(SCC(=O)Nc3cc(C)on3)c3ccccc32)cc1	Cav32 inh -4 (no result: Smad3 inh)
Fc1ccc(C(c2ccc(F)cc2)N2CCN(C/C=C/c3ccccc3)CC2)cc1	Cav32 inh -4.5 (no result: PostGolgi ctrl, PostGolgi yeast)
O=c1cc(C(Cl)(Cl)Cl)oc2c1ccc1ccccc12	PostGolgi ctrl 52.8 (no result: TNAP act mid DEA, Smad3 inh)
CC(Sc1ccc2c(c1)OCCO2)C(=O)Nc1ncc(Cl)cc1Cl (stereo not given)	none (no result: TNAP act mid DEA)
O=C(CN(Cc1ccco1)C(=O)c1ccccc1)Nc1ccc(Cl)c(Cl)c1	PostGolgi ctrl 39, Cav32 inh -8.7 (no result: TNAP act mid DEA, Smad3 inh)
CCc1oc(C(=O)O)cc1CN(CC)CC	none
C=CCNC(=O)NC(=O)COC(=O)c1cccnc1SC	none (no result: TNAP act mid DEA)
Nc1c(C(=O)N2CCCCC2)sc(=S)n1-c1ccccc1	hDAT+cocaine 2.7
CCn1c(=O)cc(OCC(=O)NCCCN2CCC(C)CC2)c2ccccc21	none
O=C(O)c1ccc(CSc2nnc(SCc3ccccc3)s2)cc1	Cav32 inh -6.6 (no result: TNAP act mid DEA, Smad3 inh)
O=C(O)/C=C\C(=O)Nc1ccccc1C#Cc1ccccc1	none (no result: TNAP act mid DEA, Smad3 inh)
Nc1cc(=O)nc(SCC(=O)NCc2ccccc2)n1CCc1ccccc1	hDAT+cocaine -5.1 (no result: TNAP act mid DEA)
C(=C\c1ccccc1)/CN1CCN(C(c2ccccc2)c2ccccc2)CC1	none (no result: PostGolgi ctrl, PostGolgi yeast)
CC(=O)Oc1cc2oc(=O)c3c(c2cc1Cl)CCC3	hDAT+cocaine 5.6
C#Cc1ccc([C@H]2C=C(C(=O)O)O[C@@H](OCc3ccc(CO)cc3)C2)cc1	none (no result: PostGolgi ctrl, TNAP act mid DEA, PostGolgi yeast, Smad3 inh)
COc1ccc(C2=NN(CN3C(=O)C(=O)c4ccccc43)C(c3ccc(Br)cc3)C2)cc1 (stereo not given)	PostGolgi ctrl 31.9 (no result: TNAP act mid DEA)
COCCCNC(=O)CS(=O)(=O)Cc1nc(-c2cccc(OC)c2)oc1C	none
Cc1ccccc1C(=O)Nc1ccccc1C(=O)NCc1ccccc1	none (no result: TNAP act mid DEA, Smad3 inh)
O=C(Nc1nc2cc(Cl)ccc2s1)C1CCCN(S(=O)(=O)c2cccc3cccnc23)C1 (stereo not given)	PostGolgi ctrl 36.4 (no result: TNAP act mid DEA, Smad3 inh)
COc1ccc(S(=O)(=O)N(C)CC(=O)NCc2cccnc2)cc1Cl	none (no result: TNAP act mid DEA)
CN1CCN(CC(=O)N2c3ccccc3C(C)(c3ccccc3)CC2(C)C)CC1 (stereo not given)	PostGolgi ctrl 36
O=C(CCCC(=O)N1CCCc2ccccc21)N1CCCc2ccccc21	hDAT+cocaine 2.72
CC1Cc2ccccc2N1C(=O)CN1CCC(n2nnc3cc(C(F)(F)F)ccc32)CC1 (stereo not given)	Cav32 inh -9.5 (no result: TNAP act mid DEA, Smad3 inh)
CC(=O)c1sc2nc(-c3cccs3)ccc2c1N	none (no result: TNAP act mid DEA)
COc1cccc(CNCCc2c[nH]c3ccccc23)c1OCc1ccc(F)cc1	PostGolgi ctrl 81, PostGolgi yeast 93 (no result: TNAP act mid DEA, Smad3 inh)
CCOC(=O)c1c(C(C)(C)C)oc2ccc(O)cc12	PostGolgi ctrl 52 (no result: TNAP act mid DEA)
CCOC(=O)c1c(NC(=O)c2nn(CC)cc2Br)c(C#N)nn1-c1ccccc1	none
C=CCN1C=CC(=O)CC1	none (no result: PostGolgi ctrl, TNAP act mid DEA, PostGolgi yeast, Smad3 inh)
CC(=O)N1CCN(c2ccc([N+](=O)[O-])c(NCC3CCCO3)c2)CC1 (stereo not given)	none (no result: TNAP act mid DEA, Smad3 inh)
O=C1CN(C(=O)CSc2nnc(-c3ccccc3)n2Cc2ccc3c(c2)OCO3)c2ccccc2N1	PostGolgi yeast 38
Clc1ccc2ncc(-c3nnnn3-c3ccccc3)c(-c3ccccc3)c2c1	PostGolgi ctrl 36 (no result: TNAP act mid DEA, Smad3 inh)
COc1ccc(C2C(C(C)=O)=C(C)N=c3s/c(=C\c4ccco4)c(=O)n32)c(OC)c1 (stereo not given)	none
Oc1c(Br)cc(Br)cc1/C=N/c1nc2c(s1)CCCC2	Cav32 inh -5.3 (no result: TNAP act mid DEA, Smad3 inh)
C/C(CC(=O)NCc1ccco1)=N\NC(=O)Cc1ccc(Cl)cc1	none (no result: TNAP act mid DEA, Smad3 inh)
C=CCOc1cccc(C2C(C(=O)c3ccc(C)o3)=C(O)C(=O)N2c2nccs2)c1 (stereo not given)	Cav32 inh -5.1
COc1ccccc1N1CCN(C(=O)Cc2cccs2)CC1	PostGolgi ctrl 38
COc1ccc(Nc2nc(N3CCCC3)nc(N3CCCC3)n2)c(OC)c1	none (no result: TNAP act mid DEA)
COc1ccc2nc(N/C(N)=N/C(=S)Nc3cccc(C)c3)nc(C)c2c1	none (no result: PostGolgi ctrl, TNAP act mid DEA, PostGolgi yeast, Smad3 inh)
O=C(CN1/C(=C(/O)c2ccccc2)C(=O)c2ccccc2S1(=O)=O)c1ccccc1	Cav32 inh -6.95 (no result: TNAP act mid DEA)
CCn1c(CN2CCN(c3ccc(Cl)cc3)CC2)nc2ccccc21	Cav32 inh -6.7 (no result: PostGolgi ctrl, TNAP act mid DEA, PostGolgi yeast)
O=C(O)CCC(=O)c1ccc(Cl)cc1	none (no result: PostGolgi ctrl, TNAP act mid DEA, Cav32 inh, PostGolgi yeast, hDAT+cocaine)
O=C(Cn1nnc(-c2ccncc2)n1)N1CCc2ccccc21	none
CCOc1cc(S(=O)(=O)NCc2ccc3c(c2)OCO3)c(C)cc1C	Cav32 inh -6.2
CCOc1ccc(CCNc2nc3c(c(=O)n(C)c(=O)n3C)n2CC)cc1OCC	none (no result: Smad3 inh)
N/C(=N\OC(=O)C(c1ccccc1)c1ccccc1)c1cccnc1	PostGolgi ctrl 39 (no result: TNAP act mid DEA, Smad3 inh)
C=CCc1ccc(OCC(O)CN2CCCCC2C)c(OC)c1 (stereo not given)	none
CCOC(=O)CCCn1nc(C)n2c(cc3sccc32)c1=O	none (no result: PostGolgi ctrl, PostGolgi yeast)
CN1CCN(C(=O)c2cc(Cl)ccc2Cl)CC1	PostGolgi ctrl 31
CC(C)(C)c1ccc(S(=O)(=O)Nc2cccnc2)cc1	PostGolgi ctrl 30 (no result: TNAP act mid DEA)
COC(=O)c1ccccc1NC(=O)CS(=O)(=O)Cc1nc(-c2ccc(C)cc2)oc1C	none
CCSc1nc2c(cnn2-c2ccc(C)c(C)c2)c(=O)[nH]1	none
Cn1c(NC(=O)c2ccco2)cc(=O)n(C)c1=O	hDAT+cocaine 7.9
COc1ccccc1NC(=O)CC1COc2ccccc2O1 (stereo not given)	none (no result: TNAP act mid DEA)
N#CC1=C(N)Oc2c(ccc3ccccc23)C1c1ccsc1 (stereo not given)	PostGolgi ctrl 49 (no result: TNAP act mid DEA, Cav32 inh, hDAT+cocaine, Smad3 inh)
CN(C)C(=O)CSc1nc(-c2ccccc2)nc2c1CCCC2	none (no result: PostGolgi ctrl, TNAP act mid DEA, PostGolgi yeast)
Cc1ccc(CSCCNC(=O)/C=C/c2ccccc2Cl)cc1	none (no result: TNAP act mid DEA, Smad3 inh)
COc1cc2c(cc1NC(=O)CN(C)Cc1nc3ccccc3c(=O)[nH]1)oc1ccccc12	PostGolgi ctrl 59
N#Cc1c(N)c(C#N)c(-c2ccc3c(c2)OCO3)c2c1CCCC2	none
O=C(CSc1nnc(-c2cccs2)n1Cc1ccccc1)NCc1ccc2c(c1)OCO2	Cav32 inh -4.7 (no result: TNAP act mid DEA)
COc1ccc(OCCCC(=O)N2CCCc3ccccc32)cc1	PostGolgi ctrl 33.9
C=CCc1ccc(OCC(O)COc2ccc(CC=C)cc2OC)c(OC)c1	Cav32 inh -8.9 (no result: TNAP act mid DEA)
Fc1ccc(-c2cnc[nH]2)cc1	none (no result: Cav32 inh)
CCC(C)C(=O)Nc1nc(C)c(-c2csc(Nc3ccc(Cl)cc3)n2)s1 (stereo not given)	none (no result: TNAP act mid DEA, Smad3 inh)
COc1ccc(-n2c(Cc3cccn3C)nnc2SCC(=O)Nc2ccc(C)cc2)cc1	Cav32 inh -7.9, hDAT+cocaine 2.3
CCOC(=O)C1CCCN(C(=O)c2cccs2)C1 (stereo not given)	none
O=C(NCC(c1cccnc1)N1CCN(c2ccc(F)cc2)CC1)c1ccc(F)cc1 (stereo not given)	hDAT+cocaine 3.2
COc1cc(C2CC(=O)NC3=C2C(=O)CC(C)(C)C3)ccc1O (stereo not given)	none

Source: PubChem BioAssay (several laboratories)
